BAZ2B inh = blocks human BAZ2B; AlphaScreen BAZ2B-H3K14Ac peptide displacement; Potency, µM (top dose mostly 114 µM), hits mostly inhibitors; 360,000 tested, 4.4% active; AID 504333; note: nearly all actives have a fitted effect of over 60% in size
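Protein-peptide AlphaScreen: BAZ2B 50 nM, b-H3K14Ac 50 nM, 1x PBS pH 7.4 + 0.01% Tween-20. Preincubation 30 min RT; cpd 30 min RT (top 110 uM); beads 20 min RT, light-protected.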
JMJD2A Tudor = JMJD2A Tudor domain (human) inhibition; Potency, µM (titrated, usually from 114 µM), usual class: inhibitors; AlphaScreen JMJD2A-Tudor / H3K4me3 peptide binding; 390,000 tested, 4.4% active; O75164; note: nearly all actives have a fitted effect of over 50% in size
CtBP-E1A inh = inhibitors of CtBP/E1A interaction | AlphaScreen GST-E1A/His-CtBP binding, 1536-well; stronger effect = lower value | activity change, % (test concentration not listed) | 340,000 tested, 0.49% active | AID 651724; in the data active = activity change below about -65%; inconclusive = mostly about -30% to -63%
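Steps: dispense buffer (Tris pH 8.0, NaCl 300 mM, TCEP 1 mM, BSA, Tween 20); add 5X protein mix (GST-E1A, His-CtBP, 125 nM each); pin 23 nL compound; 2 h at 37 °C, dark; add 5X beads (50 ug/mL); 1 h; read.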
G9a block = G9a (human) methyltransferase inhibition | AID 504332 | Potency, µM (titrated, usually from 102 µM), hits mostly inhibitors | G9a H3K9 monomethylation, AlphaScreen, 2 h | 350,000 tested, 8.8% active; note: nearly all actives have a fitted effect of over 75% in size
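Enzyme 20 nM + cpd, 15 min RT; add b-H3K9 pep 500 nM / SAM 20 uM; 2 h RT; anti-H3K9me1 Ab 0.5 ug/mL + SA donor / anti-rabbit acceptor beads 20 ug/mL each, 10 min; AlphaScreen read.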
Six1-Eya2 blk = blocks human Six1 binding to Eya2; 360,000 tested, 0.56% active; AID 651725; AlphaScreen GST-Six1/His-Eya2 binding, biochemical; stronger effect = lower value; Q15475+O00167; activity change, % (no concentration beside the values); in the data active = activity change below about -65%; inconclusive = mostly about -30% to -63%
Target sequence (O00167 whole entry, looked up): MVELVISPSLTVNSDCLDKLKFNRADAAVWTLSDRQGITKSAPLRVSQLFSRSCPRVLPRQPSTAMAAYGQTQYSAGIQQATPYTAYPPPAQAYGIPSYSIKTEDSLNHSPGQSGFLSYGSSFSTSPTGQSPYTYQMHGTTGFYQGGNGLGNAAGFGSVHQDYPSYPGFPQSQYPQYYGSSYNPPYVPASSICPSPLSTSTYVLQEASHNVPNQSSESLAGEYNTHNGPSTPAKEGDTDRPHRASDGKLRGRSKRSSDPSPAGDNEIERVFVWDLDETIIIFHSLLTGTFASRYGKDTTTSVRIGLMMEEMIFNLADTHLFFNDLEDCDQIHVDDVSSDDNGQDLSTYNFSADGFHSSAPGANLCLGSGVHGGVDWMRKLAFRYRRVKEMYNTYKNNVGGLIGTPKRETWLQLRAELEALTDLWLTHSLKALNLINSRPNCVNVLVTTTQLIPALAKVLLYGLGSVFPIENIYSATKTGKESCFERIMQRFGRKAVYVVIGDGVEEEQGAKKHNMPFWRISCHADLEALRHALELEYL
Target sequence (Q15475 whole entry, looked up): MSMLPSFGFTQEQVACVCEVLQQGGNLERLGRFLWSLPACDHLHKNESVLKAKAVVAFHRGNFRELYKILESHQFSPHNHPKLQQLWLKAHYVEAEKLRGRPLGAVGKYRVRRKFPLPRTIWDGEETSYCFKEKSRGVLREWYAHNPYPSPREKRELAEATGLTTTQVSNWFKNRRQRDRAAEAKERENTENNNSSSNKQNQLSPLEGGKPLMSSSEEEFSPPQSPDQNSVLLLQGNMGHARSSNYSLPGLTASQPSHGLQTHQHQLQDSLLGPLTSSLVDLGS
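Compounds are tested against tagged Six1 and Eya2 proteins bridged by glutathione donor and nickel acceptor beads; after a one-hour incubation at 37 °C without light, AlphaScreen emission is recorded.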
HP1b chromo inh = blocks HP1-beta chromodomain binding to methylated histone tails; P83916; AlphaScreen HP1-beta / biotin-H3K9me3 peptide binding; Potency, µM (series often up to 114 µM), most hits filed as inhibitors; 390,000 tested, 0.56% active; AID 540317; note: nearly all actives have a fitted effect of over 70% in size
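AlphaScreen: HP1-beta (50 nM) preformed 30 min with biotin-H3(1-18)K9me3 peptide (50 nM) in PBS pH 7.4, 0.01% Tween-20. Compound added for 30 min at RT, then streptavidin donor/nickel chelate acceptor beads (10 ug/mL) for 30 min.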
Numbers stand for hits; 0 = inactive; ? = inconclusive; - = no result shown; ! = not active in a repeat; [ ] = another dose, or the depositor's remark. Rows were chosen to be rich in hits. Some 10% of all compounds tested hit in one or more screens of this group. Unless noted, calls come from the whole dose curve; as a rule, active = well fitted inhibition curve with a large enough effect; inconclusive = small, poorly fitted or top-dose-only effect; inactive = no such curve, though single readings can be large or run the other way.

SMILES | BAZ2B inh | JMJD2A Tudor | CtBP-E1A inh | G9a block | Six1-Eya2 blk | HP1b chromo inh
Cc1cccc(CN2CC34CCC(CC3S2(=O)=O)O4)c1 (configuration not stated) | - | 0 | - | - | - | 0
Cc1c(NC=C(C#N)C#N)c(=O)n(-c2ccccc2)n1C | 0 | 0 | 0 | 0[0.501 µM] | 0 | 0
CC1=C(C(=O)O)N2C(=O)C(NC(=O)c3nn(C)c(C)c3Cl)C2SC1 (configuration not stated) | 0 | ? | 0 | 8.9µM | 0 | 0
CCOC(=O)c1c(/N=C/c2cccc([N+](=O)[O-])c2O)sc(C)c1C | 44.7µM | 50.1µM | 0 | 7.08µM | 0 | 44.7µM
COc1ccccc1NC(=S)NC(=O)/C=C/c1ccco1 | 50.1µM | 0 | 0 | ? | 0 | 0
COc1ccccc1N1CCN(Cc2cc(Br)c(O)c3ncccc23)CC1 | 13µM | 40µM | -85 | 8.9µM | -92 | 0
COc1cc(C2C(C(C)=O)=C(O)C(=O)N2CCc2c[nH]c3ccccc23)ccc1O (configuration not stated) | ? | 100µM | 0 | 50µM | 0 | 0
Cc1cccc(-c2nc(CN3CCCC(C(=O)NCCc4ccc(Cl)cc4)C3)c(C)o2)c1 (configuration not stated) | 56.2µM | ? | - | ? | - | 0
COc1ccc(CCC(=O)NCCc2ccc(OC)c(OC)c2)cc1 | 0 | 0 | 0 | 0 | 0 | 0
O=C(O)c1ccccc1NS(=O)(=O)c1cccc(C(F)(F)F)c1 | 0 | 0 | 0 | 0[2.33 µM] | 0 | 0
O=C(c1cc(Cl)nc2ccccc12)N(Cc1nnc(-c2ccc(Cl)cc2)o1)C1CC1 | 0 | 0 | 0 | 0 | 0 | 0
Cc1nc(NC(=O)c2ccccc2)sc1-c1csc(Nc2ccc(Cl)cc2Cl)n1 | 50µM | - | - | 25µM | - | -
O=C(c1ccc(Cl)cc1)N1C2C=CC(C2)C1(C(F)(F)F)C(F)(F)F (configuration not stated) | 0 | 0 | 0 | 0 | 0 | 0
O=C(COC(=O)CCc1ccc(S(=O)(=O)N2CCOCC2)cc1)NCc1ccccc1 | - | 0 | 0 | 0 | 0 | 0
CC(N=C1NS(=O)(=O)c2ccccc21)C(=O)N1CCc2ccccc2C1 (configuration not stated) | 0 | 0 | 0 | 0 | 0 | 0
CC(=O)N/N=C/c1cc(C)n(-c2ccc(Br)cc2)c1C | ? | 0 | 0 | ? | 0 | 0
CCc1cccc(C)c1NC(=O)CCS(=O)(=O)c1ccc2c(c1)oc(=O)n2C | 0 | 79µM | - | 10µM | - | ?
CCCC1C2CN(C(C)C)CC=C2C(C#N)=C(N)C1(C#N)C#N (configuration not stated) | 0 | ? | 0 | 39.8µM | 0 | 0
CC1=C(C(=O)OCc2ccccc2)C(c2ccc(Cl)cc2Cl)NC(=O)N1CCCCCC(=O)O (configuration not stated) | ? | 0 | 0 | ? | 0 | 0
CCOC(=O)CCNC(C(=O)OCC)c1ccccc1 (configuration not stated) | ? | 35µM | 0 | ? | 0 | ?
COc1ccc(CNC(=O)CCCN2C(=O)COc3ccc(C)cc32)cc1 | 0 | 0 | - | 0 | - | 0
COc1ccc(NC(=O)C2(C)CCN2Cc2cccc(OC)c2F)cc1OC (configuration not stated) | - | - | 0 | - | 0 | -
CCOC(=O)c1c(NC(=O)C2CCCO2)sc(C(=O)OC(C)(C)C)c1C (configuration not stated) | 0 | ? | 0 | 3.5µM | 0 | ?
CCCC1NC(=O)c2cccnc2-n2c1nc1ccc(Br)cc1c2=O (configuration not stated) | - | - | 0 | - | 0 | -
Cc1nc2cccnc2n1C1CCN(C(=O)Nc2ccccc2)CC1 | 0 | 0 | - | 0 | - | 0
SMILES | BAZ2B inh | JMJD2A Tudor | CtBP-E1A inh | G9a block | Six1-Eya2 blk | HP1b chromo inh
COc1ccc(S(=O)(=O)Nc2cccc3cccnc23)c([N+](=O)[O-])c1 | - | ? | - | - | - | 0
Cn1c(N)c(C(=O)COC(=O)Cc2ccc(Br)cc2)c(=O)n(C)c1=O | - | 0 | 0 | - | 0 | 0
Cc1cc2n(n1)SC(Nc1ccc(F)cc1)N2 (configuration not stated) | 0 | 20µM | 0 | 1.41µM | 0 | 0
CSc1ccc(C(=S)N2CCN(C(c3ccccc3)c3ccccc3)CC2)cc1 | 0 | 0 | 0 | 10µM | 0 | 0
COc1cccc(-c2noc(COc3cccc(C)c3C)n2)c1 | 0 | 0 | - | 0 | - | 0
O=C(NC1CC(=O)N(c2ccc(F)cc2)C1)c1ccco1 (configuration not stated) | 0 | 0 | - | 0 | - | 0
CCN(CC)c1ccc(NC(=O)c2ccc3c(c2)c(C)c(C)n3C)cc1 | 11µM | 18µM | 0 | 3.2µM | ? | 35µM
O=C(O)c1ccc2c(c1Nc1ccccc1)C(=O)c1ccccc1C2=O | ? | 50µM | ? | 40µM | -66 | 40µM
COC(=O)Nc1ccc([N+](=O)[O-])cc1OC | 0 | 0 | 0 | 0 | 0 | 0
Fc1ccc(C(c2nnnn2C2CCCC2)N2CCN(Cc3ccncc3)CC2)cc1 (configuration not stated) | 0 | 0 | 0 | ? | 0 | 0
O=C(O)c1nc(NCCc2ccccc2)ncc1Cl | 0 | ? | 0 | 35.5µM | 0 | 0
CCOc1ccc(N(C)S(=O)(=O)c2c(C(=O)N3CCC(C)CC3)c(C)n(C)c2C)cc1 | 0 | 0 | - | 0 | - | 0
CCN(c1ccccc1)S(=O)(=O)c1ccc(N2CCN(c3ccccc3O)CC2)nc1 | 0 | ? | 0 | ? | 0 | 0
N#Cc1ccc(CSc2nc3c(c(=O)[nH]2)CCCC3)cc1 | 0 | 0 | - | ? | - | 0
CCNc1cc2n(c(=O)n1)CCc1cc(OC)c(OC)cc1-2 | 0 | 0 | 0 | 0 | ? | 0
CCC1CCCCN1CC(C)(C)NS(=O)(=O)c1ccccc1 (configuration not stated) | ? | 4.5µM | 0 | 7.1µM | 0 | ?
S=c1[nH]nc(Cc2ccc(Br)cc2)n1/N=C/c1ccc(Cl)cc1 | 0 | 79.4µM | 0 | ? | 0 | ?
CCOc1ccc(C(=O)Nc2cccc(OCc3cc(=O)n4cc(C)sc4n3)c2)cc1 | 0 | 0 | - | 0 | - | 0
Cc1ccccc1OCCn1c(-c2ccc(Cl)cc2)nc2ccccc2c1=O | 0 | 0 | - | ? | - | 0
c1cc2c(cc1C1=NNC(=NC3CC3)SC1)OCCO2 | - | 0 | - | ? | 0 | 0
CN(CCNC(=O)c1cccc(N2CCCC2=O)c1)Cc1ccccc1 | 0 | 0 | 0 | 0 | 0 | 0
c1ccc2c(Cc3c[nH]c4ccccc34)c[nH]c2c1 | - | - | - | 8.91µM! | - | -
Cn1c(/C=N/NC(=O)c2ccccc2)nc2ccccc21 | 0 | 89µM | 0 | ? | 0 | 0

High-throughput results deposited in PubChem by National Center for Advancing Translational Sciences (NCATS).
